Laboratory results published in PubChem BioAssay AID686971 (National Center for Advancing Translational Sciences (NCATS), 2013).
The whole screen tested about 360,000 compounds, of which about 7,500 (2.1%) were called active. About 8% were inconclusive and are not listed. For the sample, actives were picked, then their nearest neighbours and some compounds at random. A number with no mark means an inactive call. Calls come from the whole dose curve; as a rule, active = well fitted cell-killing curve with a large enough effect; inconclusive = small, poorly fitted or top-dose-only effect, or effect the other way, or another doubt; inactive = no such curve, though single readings can be large or run the other way.

Assay: qHTS for induction of synthetic lethality in tumor cells producing 2HG: qHTS for the HT-1080-IDH1KD cell line;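 for activity, negative = toxicity: 0% = DMSO wells and -100% = cell-free medium wells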
Conditions: HT-1080 IDH1 knockdown viability, ATP luminescence, 48 h; series mostly up to 46.1 µM; activity, negative = toxicity: at the top concentration
Method in brief: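 CellTiter-Glo luminescence after 48 h compound exposure at 37 degrees C of IDH1-knockdown HT-1080 cells in 5% FBS RPMI. %Activity scaled between DMSO wells and cell-free media wells, with curves fitted and assigned curve classes.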
Potency is the fitted concentration of half-maximal effect.

SMILES | activity, negative = toxicity | Potency
COc1ccc(-c2nc(N)ncc2-c2ccc(Cl)cc2)c(O)c1 | -6.82% | –
O=C(NC(Cc1c[nH]c2ccccc12)C(=O)N/N=C/c1ccc(Br)cc1)c1cccs1 (stereo not given) | – | 32.6 µM (active)
O=S1(=O)CCN(C2CCCCCCCCCCC2)CC1 | 6.35% | –
COCCCn1c(C(=O)NC2CCCCC2)cc2c(=O)n3cccc(C)c3nc21 | 15.5% | –
CCNC(=S)Nc1ccc(OC(F)(F)F)cc1 | -2.34% | –
Cc1ccc(S(=O)(=O)N(C)C2(C)CCS(=O)(=O)C2)cc1 (stereo not given) | -16.1% | –
O=C(NCc1cccnc1)C(=O)Nc1nc(-c2ccccc2)cs1 | – | 4.61 µM (active)
CNc1cc(-c2c(OC)cccc2OC)ncn1 | 13.7% | –
COC(=O)c1ccccc1N=NNc1ccc([N+](=O)[O-])cc1 | 5.48% | –
O=C(NCc1ccccc1Cl)c1csc([C@@H]2O[C@H](CO)[C@@H](O)[C@H]2O)n1 | 0.392% | –
COc1ccccc1NC1=NC(c2ccc(Cl)cc2)N=C(N)N1 (stereo not given) | – | 5.62 µM (active)
COc1ccc(-c2nc(-c3ccccc3)no2)c(OC)c1 | – | 14.1 µM (active)
Cc1cc2c(cc1C)N1C(=O)c3cc4ccccc4cc3NC(=O)C1C(=O)N2 (stereo not given) | 1.1% | –
CC(C)(C)c1ccc(S(=O)(=O)NC(=O)C2(C)CCN2C(=O)CC2CC2)cc1 (stereo not given) | 15.3% | –
COC(=O)c1cc(OC)ccc1-c1ccc(OC)cc1 | -0.423% [at 9.24 µM] | –
C[C@@H]1CN([C@H](C)CO)S(=O)(=O)c2ccc(C#C[C@@H](C)O)cc2O[C@@H]1CN(C)Cc1ccc(-c2ccccc2)cc1 | -29.6% | –
CC1CCCN(S(=O)(=O)c2ccc(C(=O)Nc3nnc(-c4ccncc4)o3)cc2)C1 (stereo not given) | -27.2% | –
COc1ccccc1CC1(C)C(=O)Nc2ccc(OC(F)(F)F)cc21 (stereo not given) | -43.7% | –
COc1ccc(OCCCC(=O)Oc2ccc(OC)cc2)cc1 | -2% | –
CCC(=O)c1ccc(N2CCN(C(=O)c3cc([N+](=O)[O-])ccc3F)CC2)c(F)c1 | 2.7% | –
Cc1cccc(-n2ncc(Cl)c(Cl)c2=O)c1 | – | 20.6 µM (active)
CCOC(=O)N(C)c1c(CC)nc2c(OCc3ccccc3C(=O)OC)cccn12 | -3.5% | –
COc1ccc(/C=C/C(=O)N2CCCC2)cc1OC | -6.68% | –
CCN(C(=O)Nc1cccc2ccccc12)c1ccccc1 | -4.17% | –
CCN1CCN(C(=O)CSc2ccc(C)cc2)CC1 | 3.16% | –

SMILES | activity, negative = toxicity | Potency
Cc1cccc(NC(=O)c2ccc(S(=O)(=O)N(C)c3ccccc3)cc2)n1 | -21.5% | –
Cc1ccc(C)c(NC(=S)NNC(=S)Nc2ccc(C(C)C)cc2)c1 | – | 23.1 µM (active)
Cn1c(=O)n(Cc2ccco2)c(=N)c2c3c(sc21)CCCC3 | -10% | –
COc1cccc(CNc2nc(NCc3ccccc3OC)nc3ccsc23)c1 | – | 23.1 µM (active)
Cc1nc2ccccn2c(=O)c1NC(=O)c1ccc(Br)o1 | 8.09% | –
COc1ccc(S(=O)(=O)N2CCC(C(=O)NCCC(=O)NCCc3cccc(F)c3)CC2)cc1 | 3.72% | –
O=C1C=C(NS(=O)(=O)c2ccccc2)C(=O)c2ccccc21 | -20.1% | –
Nc1ncnc2c1ncn2[C@@H]1O[C@H](CNC(=O)[C@H](N)Cc2cccnc2)[C@@H](O)[C@H]1O | 21.4% | –
O=S1(=O)CC(N2CCN(Cc3ccccc3F)CC2)CN1Cc1cn(Cc2ccccc2)nn1 (stereo not given) | 5.91% | –
COc1ccc(C(=O)NCC(=O)N/N=C/c2ccc([N+](=O)[O-])o2)cc1OC | – | 14.6 µM (active)
COc1ccc(CCNC(=O)CN(c2ccccc2)S(=O)(=O)c2ccccc2)cc1 | -17.4% | –
Fc1cccc(Cc2c(-c3cccc(Cl)c3)nc3ccc(Br)cn23)c1 | -22.4% | –
Cc1ccc(Oc2ccc3c(c2)C(=O)N(c2cccc4cccnc24)C3=O)cc1 | 7.05% | –
COc1ccccc1Cc1c(-c2ccc(Cl)cc2)nc2ccc(Cl)cn12 | -22.2% | –
CC1(C(=O)NS(=O)(=O)c2cccc(F)c2)CCN1C(=O)Cc1cc(F)ccc1F (stereo not given) | 3.61% | –
CSc1ncccc1C(=O)NCC(c1ccco1)N1CCCCC1 (stereo not given) | -1.6% | –
CCOc1cc(/C=N/NC(=O)c2c(C)nc3ccc(Cl)cn23)ccc1O | -2.43% | –
Cc1nc(C(F)(F)F)ccc1C(=O)N1CCC1(C)C(=O)NS(=O)(=O)c1ccccc1 (stereo not given) | 6.16% | –
C/C(COc1ccccc1)=N\NC(=O)c1nnn(-c2nonc2N)c1-c1ccc(C)cc1 | -8.96% | –
CCOc1ccc(NC(=O)c2ccccc2NS(C)(=O)=O)cc1 | 2.92% | –
O=[N+]([O-])/C=C/c1ccc2c(ccn2Cc2ccccc2)c1 | – | 16.4 µM (active)
CCCCCCCN=C(C)c1ccccc1O | 13.1% | –
C[C@@H]1CN([C@@H](C)CO)C(=O)CCCn2nncc2CO[C@H]1CN(C)C(=O)Nc1ccc(C(F)(F)F)cc1 | -7.94% | –
CCOc1ccc(C2C(C(=O)NC)=C(C)Nc3nc4ccccc4n32)cc1OC (stereo not given) | 8.97% | –
CCN(CC)C(=O)C1=C(C)N(Cc2ccc(F)cc2)C(=O)C(CC(=O)NCc2cccc3ccccc23)C1 (stereo not given) | -2.6% | –
